# PubChem BioAssay AID504326 (The Scripps Research Institute Molecular Screening Center, 2011)
# The campaign covered roughly 340,000 compounds. About 990 (0.29%) were called active. This is one part of a sample in which actives are shown more often than they occur. Unmarked numbers belong to inactive results. No stated cut-off is given here; in the data, active means activation above about 18%; inactive means the rest.
# Molecular target: Mu-type opioid receptor (Homo sapiens) + Delta-type opioid receptor (Homo sapiens) (UniProt P35372+P41143)
# Assay: inducers of mu-delta opioid receptor heterodimers – cell-based, luminescence, primary screen (AID 504326);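 further: 0% = vehicle-treated cells and 100% = reference agonist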
# Details: cells, OPRM1-OPRD1 heterodimerization, at 9.3 µM, stronger effect = higher value
# Mu-type opioid receptor (Homo sapiens) + Delta-type opioid receptor (Homo sapiens), sequence (P35372 whole entry, looked up): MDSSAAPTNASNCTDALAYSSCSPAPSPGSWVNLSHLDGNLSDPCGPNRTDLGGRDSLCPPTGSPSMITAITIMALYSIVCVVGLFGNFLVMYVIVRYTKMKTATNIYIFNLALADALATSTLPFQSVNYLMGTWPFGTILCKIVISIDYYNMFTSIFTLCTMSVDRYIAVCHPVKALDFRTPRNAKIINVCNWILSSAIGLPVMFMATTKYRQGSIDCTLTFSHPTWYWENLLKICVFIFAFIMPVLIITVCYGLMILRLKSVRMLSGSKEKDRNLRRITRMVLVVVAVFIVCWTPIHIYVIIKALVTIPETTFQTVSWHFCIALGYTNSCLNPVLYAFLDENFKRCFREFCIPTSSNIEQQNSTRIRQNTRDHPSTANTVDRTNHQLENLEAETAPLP
# Mu-type opioid receptor (Homo sapiens) + Delta-type opioid receptor (Homo sapiens), sequence (P41143 whole entry, looked up): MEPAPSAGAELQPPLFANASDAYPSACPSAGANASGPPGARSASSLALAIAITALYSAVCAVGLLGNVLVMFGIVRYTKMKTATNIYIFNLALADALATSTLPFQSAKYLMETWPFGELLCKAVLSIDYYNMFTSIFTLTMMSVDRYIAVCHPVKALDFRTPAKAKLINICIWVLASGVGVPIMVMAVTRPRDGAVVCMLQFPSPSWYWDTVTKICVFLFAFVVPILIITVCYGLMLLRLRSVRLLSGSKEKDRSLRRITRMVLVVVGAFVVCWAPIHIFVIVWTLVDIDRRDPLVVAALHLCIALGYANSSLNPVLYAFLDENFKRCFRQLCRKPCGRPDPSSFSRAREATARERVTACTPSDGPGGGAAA
row,SMILES,activation
1,CCc1nc2ccccc2c(C(=O)OC2CCCCC2=O)c1C (stereo not given),-2.96%
2,CC1CCCCC12NC(=O)N(CC(=O)OCC(=O)NCc1ccc(F)cc1)C2=O (stereo not given),-0.67%
3,Cc1ccc(OCC(=O)Nc2ccc(NC(=O)c3cccs3)cc2)c(C)c1,19.7% (active)
4,Cc1ccc(CNC(=O)CC(NC(=O)c2ccccc2)c2ccccc2)cc1 (stereo not given),22.7% (active)
5,CC(=O)c1ccc(S(=O)(=O)Nc2ccc(C(=O)NCC(c3ccccc3)N(C)C)cc2)cc1 (stereo not given),0.68%
6,O=C(CNC(=O)c1ccccc1F)c1ccc(Br)cc1,-3.5%
7,COc1ccc(C2Nc3ccccc3C(=O)N2Cc2ccccc2)cc1Cn1nnc2ccccc21 (stereo not given),15.1%
8,COc1ccc(NC(=O)CCC(=O)Nc2cc(OC)c(NC(=O)c3ccco3)cc2OC)c(OC)c1,0.82%
9,CC(=O)c1ccc(NC(=O)C(C)NCc2ccc(Cl)cc2)cc1 (stereo not given),-0.65%
10,CN(C)CCCN(C(=O)c1ccc(S(=O)(=O)N2CCCCCC2)cc1)c1nc2ccc(Br)cc2s1,1.54%
11,COC(=O)c1ccc(C23CC4(C2)[C@H](CN(Cc2cccnc2)[C@@H]4c2ccccc2)C3c2ccc(Cl)nc2)cc1 (stereo not given in full),19.2% (active)
12,N#C/C(=C(/O)Cc1cccc2ccccc12)c1nc2ccccc2s1,-0.06%
13,CCOc1ccc(Br)cc1S(=O)(=O)Nc1ccc(C(=O)OC(C)C(=O)N(C)c2ccccc2)cc1 (stereo not given),2.35%
14,O=C(Nc1ccncc1)c1cc(-c2ccccn2)nc2ccc(Br)cc12,-0.71%
15,CCn1c(SCC(=O)Nc2ccc(C)cc2)nc2nc3c(cc2c1=O)CCCC3,-0.65%
16,COc1ccc(C(CCN(Cc2ccc(OC)c(OC)c2)C(=O)CCl)c2ccccc2)cc1 (stereo not given),91.3% (active)
17,O=C(Cc1ccc(S(=O)(=O)N2CCOCC2)s1)N1CCN(c2ccc(C(F)(F)F)cc2[N+](=O)[O-])CC1,-0.92%
18,O=C1c2cccc3c([N+](=O)[O-])ccc(c23)C(=O)N1CC1CCCO1 (stereo not given),2.93%
19,COc1ccc(/C=C/C(=O)Nc2ccc(C34CC5CC(CC(O)(C5)C3)C4)cc2)cc1OC,3.53%
20,COc1ccc(NC(=O)CCCN2C(=O)C(c3ccccc3)Oc3cccnc32)cc1 (stereo not given),2.07%
21,Cc1ccc(C)c(N(CC(=O)NCc2ccco2)C(=O)CCC(=O)Nc2ccccn2)c1,-3.72%
22,O=C1N/C(=C/c2cccs2)C(=O)N1Cc1ccc(F)cc1,18.9% (active)
23,CSc1sc(C)cc1C1C(C#N)=C(N)N(c2cccnc2)C2=C1C(=O)CCC2 (stereo not given),-1.23%

row,SMILES,activation
1,CCC(C(=O)OCC(=O)Nc1ccccc1-c1ccccc1)c1ccccc1 (stereo not given),12.4%
2,O=C(NCc1ccccn1)Nc1ccc(Cl)cc1,-2.12%
3,O=[N+]([O-])c1ccc(N2CCSCC2)cc1O,0.34%
4,CC(C)(C)OC(=O)N1CCC(NC(=O)c2[nH]cnc2C(=O)N[C@@H](Cc2ccccc2)C(=O)OCc2ccccc2)CC1,21.9% (active)
5,CN(CC(=O)NCc1cccnc1)S(=O)(=O)c1cc(Cl)ccc1Cl,-3.02%
6,CCOC(=O)c1ccccc1OC(=O)Oc1ccccc1C(=O)OCC,-2.83%
7,COc1cccc(CC2(CO)CCCN(Cc3nc(-c4cccs4)oc3C)C2)c1 (stereo not given),0.45%
8,C=CCOc1ccc(/C=C/C(=O)OC(C)C(=O)Nc2ccc(NC(C)=O)cc2)cc1 (stereo not given),-0.11%
9,COc1cccc(NC(=O)c2ccccc2N(Cc2ccccc2)S(C)(=O)=O)c1,-3.67%
10,COCC(=O)Nc1ccc(Br)cc1,-3.01%
11,CC(C)(C)C(=O)NC(NC(=S)Nc1ccc(S(N)(=O)=O)cc1)C(Cl)(Cl)Cl (stereo not given),0.71%
12,Cc1ccc(O)c(NC(=S)NC(=O)COc2ccc(Br)cc2)c1,22.7% (active)
13,C/C=C/C=C/C(=O)O,-2.37%
14,COc1ccc(C(CNCC(=O)Nc2ccccc2F)N(C)C)cc1 (stereo not given),149% (active)
15,Cc1ccc(Nc2nc(Cl)c(C=O)s2)cc1,4.48%
16,O=C(C1CC1)N1N=C2CCCCC2C1(O)C(F)(F)F (stereo not given),-1.35%
17,Cc1ccc(CN2C(=O)N/C(=C/c3cc(C)n(-c4ccccn4)c3C)C2=O)cc1,-1.23%
18,COc1cccc(-n2c(SCC(=O)NC3CCCCC3)nc3n[nH]c(C)c3c2=N)c1,0.14%
19,CC(Sc1nnc(CNC(=O)c2ccccc2F)n1C)C(=O)Nc1nccs1 (stereo not given),-0.21%
20,COCCCNC(=O)Cn1cc(/C=C(\C#N)C(=O)N2CCN(c3ccccc3)CC2)c2ccccc21,-0.49%
21,COc1ccc(Cc2nnc(N/N=C/c3ccccc3O)[nH]c2=O)cc1OC,-0.28%
22,C=C(C)COc1ccc(-c2nc(N)ncc2-c2ccccc2OC)c(O)c1,5.76%
23,CN1C(CC(=O)Nc2ccc(Br)cc2)c2ccccc2CC1(C)C (stereo not given),77.8% (active)

row,SMILES,activation
1,Oc1cccc2ccc(/C=C/c3ccc(Br)s3)nc12,1.72%
2,Cc1ccc(N2C(=O)N3[C@@H]4c5ccccc5OC[C@@H]4[C@@H](c4ccccc4)[C@@]3(C)C2=O)cc1,-1.07%
3,COc1ccc2sc(N(CCCN(C)C)C(=O)c3ccc(S(=O)(=O)N(C)C4CCCCC4)cc3)nc2c1,-0.93%
4,Cc1ccc(F)cc1S(=O)(=O)Nc1cccc(C(=O)N2CCCC(C(N)=O)C2)c1 (stereo not given),3.39%
5,O=C(NCc1cn2ccsc2n1)Nc1ccc(Cl)cc1,30.4% (active)
6,Cc1ccc(S(=O)(=O)N(CC(=O)Nc2cccnc2)c2ccc(Br)cc2)cc1,24.9% (active)
7,O=C(N[C@@H](Cc1ccccc1)C(=O)OCc1ccccc1)c1nc[nH]c1C(=O)NC1CCNCC1,-2.25%
8,CC1CCCN(CCOCCOc2ccccc2-c2ccccc2)C1 (stereo not given),18.4% (active)
9,CCN1CCC2(CC1)N=C(c1ccc(F)cc1)C(=S)N2C(=O)c1ccc(C)cc1,13.8%
10,CC(=O)CSc1nc(CCc2ccccc2)c(C#N)c(=O)[nH]1,-2.33%
11,NS(=O)(=O)c1ccc(CCNc2nc(C(F)(F)F)nc3ccccc23)cc1,-1.85%
12,CC(OC(=O)/C=C/c1ccccc1)C(=O)NC1CCCCC1C (stereo not given),-0.81%
13,Cc1ccc(OCC(=O)Nc2ccc(N3CCN(C(=O)c4ccco4)CC3)cc2)c(C)c1,2.18%
14,CCOc1ccc(NC(=O)CCS(=O)(=O)c2cccc3nsnc23)cc1,-1.59%
15,CCC(C(=O)OCC(=O)Nc1c(Cl)cc(Cl)cc1Cl)c1ccccc1 (stereo not given),6.24%
16,COc1ccc(C(CNC(=O)c2ccc(S(=O)(=O)Nc3ccccc3F)cc2)N(C)C)cc1 (stereo not given),-3.41%
17,CC(C)(C)NS(=O)(=O)c1ccc(NC(=O)C2CCCO2)cc1 (stereo not given),0.39%
18,O=C(NCc1ccccn1)c1cnc2sccn2c1=O,-2.49%
19,CCNC(=S)N1CCN(c2ncccn2)CC1,-2.13%
20,CCOC(=O)C1=C(C)c2ccccc2OC1(C)C(=O)OCC (stereo not given),-0.33%
21,CC(OC(=O)/C=C/c1ccccc1)C(=O)Nc1ccc(C(N)=O)cc1 (stereo not given),34.1% (active)
22,COc1cc(/C=N/NC(=O)Nc2ccccc2)ccc1OCCOc1ccccc1C,28% (active)
23,COc1cccc(CNc2nc(C(F)(F)F)nc3ccccc23)c1,5.18%

row,SMILES,activation
1,CCCCNC(=O)CSc1nc2n[nH]c(C)c2c(=N)n1-c1cccc(Cl)c1C,0.12%
2,Cc1cc(NC(=O)c2cc3ccccc3o2)no1,-2.3%
3,Cc1ccc2nc(-c3ccncc3)cc(C(=O)Nc3ccncc3)c2c1,24% (active)
4,COC(=O)C1=NNC2(c3ccc(C)cc3)C(=O)N(c3cccc(C)c3C)C(=O)C12 (stereo not given),-4.85%
5,O=C(NCCc1ccccc1)c1c[nH]c2ccc(F)cc2c1=O,-1.1%
6,CC1=NNC(=O)C1CCC(=O)N/N=C\c1ccc(Cl)c(Cl)c1 (stereo not given),-0.87%
7,CCC(C(=O)OCC(=O)Nc1ccc(C(=O)Nc2ccc(OC)cc2)cc1)c1ccccc1 (stereo not given),19.4% (active)
8,COc1ccccc1C(CNC(=O)c1ccc(C)c(S(=O)(=O)N2CCCCC2)c1)N(C)C (stereo not given),33.2% (active)
9,CN1CCN(NC(=O)Nc2ccc(Br)cc2)CC1,-3.59%
10,CCOC(=O)c1c(NC(=O)CNC2CCCc3ccccc32)sc(C(N)=O)c1C (stereo not given),9.2%
11,CN(Cc1ccccc1)C(=O)c1ccc(COc2ccccc2)cc1,1.93%
12,CCOC(=O)c1sc(NC(=O)C2CSC3(C)CCC(=O)N23)nc1C (stereo not given),-4.78%
13,CN(C)CCNC(=O)Cc1ccc([N+](=O)[O-])cc1,-3.71%
14,COCCCNc1nc2c(-c3cccc(C)c3)nnn2c2ccc(Cl)cc12,41.8% (active)
15,CC(=O)Nc1ccc(S(=O)(=O)N(C)c2ccc(OCC(=O)OCC(=O)N3CCCCC3)cc2)cc1,-0.7%
16,CCOC(=O)Cc1ncccc1C(=O)Nc1ccc(OC(F)(F)F)cc1,-3.8%
17,Cc1ccc2nc(-c3ccncc3)cc(C(=O)Nc3ccc(OC(F)F)cc3)c2c1,8.59%
18,Cc1c(C(=O)c2cccc([N+](=O)[O-])c2)c2ccccn2c1CCC#N,-2.59%
19,Cc1cccc(N2CCN(C(=O)c3ccccc3NC(=O)C3CCCCC3C(=O)O)CC2)c1 (stereo not given),-1.68%
20,Cc1ccc(S(=O)(=O)NC(C(=O)N2CCOCCOCCOCCOCC2)c2ccccc2)cc1 (stereo not given),-1.61%
21,Cc1ccc(NC(=S)NC(NC(=O)Cc2cccc3ccccc23)C(Cl)(Cl)Cl)cc1 (stereo not given),43.3% (active)
